Experiment [1] in a line: qHTS of pediatric cancer cell lines to identify multiple opportunities for drug repurposing: Primary screen for LAN-5 cells (AID 1347100). Also: potency is read from the fitted curve at half-maximal effect. The method in brief:
(§1)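 Cells (500-1,000/well) rested 5 h, then received compounds for 48 h; metabolically active cells were measured by CellTiter-Glo luminescence. Final concentrations spanned up to 46 µM (MIPE, 11-point) or 0.59 nM-46 µM (NPC, 8-point) in primary screens, 11-point in follow-ups.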
(qHTS replaces the single test concentration by a dilution series.)

Experiment [2] can be described thus: qHTS of pediatric cancer cell lines to identify multiple opportunities for drug repurposing: Primary screen for BT-12 cells (AID 1347101). Also: nearly all actives have a fitted effect of over 25% in size. Also: potency is read from the fitted curve at half-maximal effect. The method in brief: as §1
Experiment [3] in a line: qHTS of pediatric cancer cell lines to identify multiple opportunities for drug repurposing: Primary screen for OHS-50 cells (AID 1347103). Also: nearly all actives have a fitted effect of over 40% in size. Also: potency is read from the fitted curve at half-maximal effect. The method in brief: as §1
A short description of experiment [4]: qHTS of pediatric cancer cell lines to identify multiple opportunities for drug repurposing: Primary screen for RD cells (AID 1347104). Also: nearly all actives have a fitted effect of over 55% in size. Also: potency is read from the fitted curve at half-maximal effect. The method in brief:
(§2)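 Viability was measured as metabolically active cells after 48 hours of treatment, read by CellTiter-Glo luminescence. Compounds were tested at multiple final concentrations, giving concentration-response curves.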

Experiment [5] in a line: qHTS of pediatric cancer cell lines to identify multiple opportunities for drug repurposing: Primary screen for control Hh wild type fibroblast cells (AID 1347106).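 Also: series mostly up to about 46 µM; a drop in luminescence marks cytotoxicity and a rise apparent proliferation; nearly all actives have a fitted effect of over 55% in size.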 The method in brief: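 Cells (500-1,000/well) in growth media were settled 5 h at 37 degrees C, then given compounds for 48 h. Viability was read as CellTiter-Glo luminescence. Primary runs used MIPE at 11 points (0.78 nM-46 µM) and NPC at 8 points (0.59 nM-46 µM); follow-ups used 11 points.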

Experiment [6] in a line: qHTS of pediatric cancer cell lines to identify multiple opportunities for drug repurposing: Primary screen for Rh30 cells (AID 1347107). Also: series mostly up to about 46 µM; nearly all actives have a fitted effect of over 75% in size. The method in brief: as §1
The nature of experiment [7]: qHTS of pediatric cancer cell lines to identify multiple opportunities for drug repurposing: Primary screen for Rh41 cells (AID 1347108).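 Also: series mostly up to about 46 µM; luminescence drop marks cytotoxic hits; nearly all actives have a fitted effect of over 70% in size.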 The essentials:
as §2

The nature of experiment [8]: qHTS of pediatric cancer cell lines to identify multiple opportunities for drug repurposing: Primary screen for MG 63 (6-TG R) cells (AID 1347105). Also: nearly all actives have a fitted effect of over 50% in size. Also: potency is read from the fitted curve at half-maximal effect. The essentials: as §2
A short description of experiment [9]: qHTS of pediatric cancer cell lines to identify multiple opportunities for drug repurposing: Confirmatory screen for NB1643 cells (AID 1347109). Also: nearly all actives have a fitted effect of over 45% in size. Also: potency is read from the fitted curve at half-maximal effect. The method in brief: as §1
Experiment [10] in a line: qHTS of pediatric cancer cell lines to identify multiple opportunities for drug repurposing: Confirmatory screen for NB-EBc1 cells (AID 1347115).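 Also: cells exposed to compound for 48 h before the viability read; nearly all actives have a fitted effect of over 45% in size.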 The essentials: as §1
Experiment [11] can be described thus: qHTS of pediatric cancer cell lines to identify multiple opportunities for drug repurposing: Confirmatory screen for SJ-GBM2 cells (AID 1347116). Also: nearly all actives have a fitted effect of over 60% in size. Also: potency is read from the fitted curve at half-maximal effect. The method in brief:
(§3)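 Viability measured as metabolically active cells via CellTiter-Glo luminescence following 48 hours of compound exposure, 11-point dilutions in confirmatory testing. 500-1,000 cells/well plated 5 hours before dosing; controls were DMSO and 2.3 µM bortezomib.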

A short description of experiment [12]: qHTS of pediatric cancer cell lines to identify multiple opportunities for drug repurposing: Confirmatory screen for TC32 cells (AID 1347118).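 Also: cells exposed to compound for 48 h before the read; nearly all actives have a fitted effect of over 65% in size.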 Also: potency is read from the fitted curve at half-maximal effect. The essentials: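 Measured quantity: luminescence from CellTiter-Glo, reflecting metabolically active TC32 cells following 48 h of compound. Curves came straight from multi-point titrations, with 8 or 11 points in primary and 11 in confirmatory screening.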

Experiment [13] is described as follows: qHTS of pediatric cancer cell lines to identify multiple opportunities for drug repurposing: Confirmatory screen for MG 63 (6-TG R) cells (AID 1347119). Also: nearly all actives have a fitted effect of over 55% in size. Also: potency is read from the fitted curve at half-maximal effect. The essentials:
as §1

Experiment [14] is described as follows: qHTS of pediatric cancer cell lines to identify multiple opportunities for drug repurposing: Confirmatory screen for control Hh wild type fibroblast cells (AID 1347121). Also: nearly all actives have a fitted effect of over 70% in size. The method in brief: as §1
A short description of experiment [15]: qHTS of pediatric cancer cell lines to identify multiple opportunities for drug repurposing: Confirmatory screen for Rh41 cells (AID 1347123). Also: nearly all actives have a fitted effect of over 60% in size. Also: potency is read from the fitted curve at half-maximal effect. The method in brief: as §1
Experiment [16] is described as follows: qHTS of pediatric cancer cell lines to identify multiple opportunities for drug repurposing: Confirmatory screen for A673 cells (AID 1347110).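 Also: cells exposed to compound for 48 h before the viability read; nearly all actives have a fitted effect of over 65% in size.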 Also: potency is read from the fitted curve at half-maximal effect. The essentials:
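Viability was read as ATP luminescence (CellTiter-Glo) after 48 h of compound exposure at 37 C in A673 cells seeded at 500-1,000/well. Titrations reached 46 uM final, with 11 points in the confirmatory screen. Concentration-response curves were fitted directly.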

Experiment [17] is described as follows: qHTS of pediatric cancer cell lines to identify multiple opportunities for drug repurposing: Confirmatory screen for DAOY cells (AID 1347114). Also: nearly all actives have a fitted effect of over 65% in size. Also: potency is read from the fitted curve at half-maximal effect. The essentials: as §3
A short description of experiment [18]: qHTS of pediatric cancer cell lines to identify multiple opportunities for drug repurposing: Primary screen for Rh18 cells (AID 1347102). Also: nearly all actives have a fitted effect of over 65% in size. The essentials: as §1
Experiment [19] is described as follows: qHTS of pediatric cancer cell lines to identify multiple opportunities for drug repurposing: Confirmatory screen for LAN-5 cells (AID 1347113). The essentials:
as §1

The nature of experiment [20]: qHTS of pediatric cancer cell lines to identify multiple opportunities for drug repurposing: Confirmatory screen for BT-37 cells (AID 1347117). Also: potency is read from the fitted curve at half-maximal effect; nearly all actives have a fitted effect of over 55% in size. The method in brief: as §1

Records with an inconclusive call do not appear. Values without a mark were called inactive. Calls of active or inactive are those of the source. Calls follow the shape of the dose curve; as a rule, active = well fitted curve in the direction sought with a large enough effect; inconclusive = small, poorly fitted or top-dose-only effect, or another doubt; inactive = no such curve, though single readings can be large; an effect the other way counts as inactive or inconclusive. Numbered stars: 1 amine (or outer) side, 2 acyl side, 3 side chain; on linkers, the order of the positions; unused ones are H or OH. Bridge positions count the residues as written; N and C are the ends. Square brackets hold non-standard residues; d marks the D form. Peptide text beside a SMILES is read from it. I, II: the chains in the order shown. Actinocin(9to1) = Cc1c2oc3c(C)ccc(C(=O)[*:1])c3nc-2c(C(=O)[*:2])c(N)c1=O; NMeV = CN[C@H](C(=O)O)C(C)C; Sar = CNCC(=O)O

Consider `Nc1ccc(C(=O)O)cc1`, for which the Potency entry in [1], in experiment [2], in experiment [3], in experiment [4], in experiment [5] and in experiment [6] was “inactive” each time. Besides, in experiment [7], the Potency result is “inactive”.
For the compound `O=C(CCCN1CCC(O)(c2ccc(Br)cc2)CC1)c1ccc(F)cc1`, the Potency result in experiment [1], in experiment [2], in experiment [4], in experiment [8], in experiment [5] and in [6] was “inactive” throughout. The Potency result in experiment [7], in [9], in experiment [10], in experiment [11], in experiment [13] and in experiment [14] was “inactive” in each case. For the same compound, the Potency in experiment [12] is 2.61 µM (active); in experiment [15], 18.5 µM (active).
Regarding `CCN(CC)CCNC(=O)COc1ccc(Cl)cc1`, the Potency result in [1], in experiment [2], in [3], in experiment [4], in [8] and in experiment [5] was “inactive” throughout. For the same compound, the Potency entry in experiment [6] and in [7] was “inactive” in each case.
As to `O=C(O)CCCCC(=O)O`, the Potency result in experiment [1], in [2], in experiment [3], in [4], in experiment [8] and in experiment [5] was “inactive” in each case. For the same compound, the Potency entry in experiment [6] and in experiment [7] was “inactive” in each case.
Turning to `CC(=O)OCC(=O)[C@@]1(O)CC[C@H]2[C@@H]3CCC4=CC(=O)C=C[C@]4(C)[C@H]3[C@@H](O)C[C@@]21C`, the Potency entry in experiment [1], in [2], in [4], in experiment [8], in [5] and in experiment [6] was “inactive” throughout. Also, the Potency result in [7], in experiment [9], in experiment [16], in experiment [17], in experiment [10] and in experiment [11] was “inactive” each time. For the same compound, the Potency result in [12], in [13], in experiment [14] and in experiment [15] was “inactive” in each case.
Take `Oc1ccc(Cl)cc1Sc1cc(Cl)ccc1O`: the values for the Potency in [1], in [2] and in experiment [4] were 18.8 µM (active), 19.5 µM (active) and 23.7 µM (active), respectively. Further, in [5], the Potency entry is “inactive”.
For `CC[N+](CC)(CCNC(=O)C(=O)NCC[N+](CC)(CC)Cc1ccccc1Cl)Cc1ccccc1Cl`, the Potency result in experiment [1], in [2], in experiment [3], in experiment [4], in [8] and in [5] was “inactive” throughout. In [7], the Potency result was “inactive”.
On to `Cc1ncc(CSSCc2cnc(C)c(O)c2CO)c(CO)c1O`, for which the Potency entry in experiment [1], in experiment [2], in experiment [3], in experiment [4], in [8] and in experiment [5] was “inactive” throughout. Moreover, the Potency result in experiment [6] and in experiment [7] was “inactive” each time.
As for `CCOC(=O)c1cccc(N)c1`, the Potency result in experiment [1], in experiment [2], in experiment [3], in experiment [4], in experiment [8] and in experiment [5] was “inactive” throughout. Besides, the Potency result in [7] is “inactive”.
For the compound `CN1CCCC(CC2c3ccccc3Sc3ccccc32)C1` (stereo not given), the Potency in experiment [1] is 23.7 µM (active); in experiment [2] it was 19.5 µM (active); in [3], 24.6 µM (active). Besides, the Potency result in [5], in experiment [6] and in experiment [7] was “inactive” in each case.
As to `COc1cc(/C=C/C(=O)O[C@H]2CC[C@]34C[C@]35CC[C@]3(C)[C@@H]([C@H](C)CCC=C(C)C)CC[C@@]3(C)[C@@H]5CC[C@H]4C2(C)C)ccc1O`, the Potency entry in [1], in [2], in experiment [4], in experiment [5] and in experiment [6] was “inactive” in each case.
For the compound `CC(O)C(=O)O` (stereo not given), the Potency result in experiment [1], in experiment [2], in [3], in [4], in [8] and in [5] was “inactive” throughout. Moreover, the Potency result in [6] was “inactive”.
Turning to `CCOC(=O)/C=C(C)/C=C/C=C(C)/C=C/c1c(C)cc(OC)c(C)c1C`, the Potency entry in [1], in experiment [18], in experiment [4], in experiment [8], in experiment [5] and in [6] was “inactive” each time. Moreover, in [3], the Potency was 24.6 µM (active).
For `NC(=O)c1cc[n+](CC2=C(C(=O)[O-])N3C(=O)[C@@H](NC(=O)Cc4cccs4)[C@H]3SC2)cc1`, the Potency result in experiment [1], in experiment [2], in experiment [3], in [4], in experiment [8] and in experiment [5] was “inactive” throughout. For the same compound, the Potency entry in experiment [7] is “inactive”.
With `O=C(N/N=C/c1ccccc1O)c1ccncc1`, the Potency is 2.99 µM (active) in [1], 6.17 µM (active) in [2], 5.5 µM (active) in experiment [3] and 6.68 µM (active) in [8].
For the compound `COC(=O)[C@@H]1CC2=CC(=O)CC[C@]2(C)[C@@]23O[C@@H]2C[C@@]2(C)[C@@H](CC[C@@]24CCC(=O)O4)[C@H]13`, the Potency entry in experiment [1], in experiment [2], in experiment [3], in [4], in experiment [8] and in experiment [5] was “inactive” throughout. In [7], the Potency result is “inactive”.
For the compound `CC(=O)OCC(=O)[C@@]1(O)[C@H](C)C[C@H]2[C@@H]3CCC4=CC(=O)C=C[C@]4(C)[C@@]3(F)[C@@H](O)C[C@@]21C`, the Potency entry in experiment [1], in [2], in [3], in [4], in experiment [8] and in experiment [5] was “inactive” each time. The Potency entry in experiment [6], in experiment [7] and in experiment [10] was “inactive” each time. Further, the Potency in experiment [9] is 20.8 µM (active); in experiment [16], 9.27 µM (active); in [12] it was 18.5 µM (active).
Turning to `CCN1CCCC1=O`, the Potency entry in experiment [1], in experiment [2], in experiment [3], in experiment [4], in experiment [8] and in [5] was “inactive” throughout. Further, in experiment [7], the Potency entry is “inactive”.
Consider `COc1ccc(OC)c(C(O)CNC(=O)CN)c1` (stereo not given), for which the Potency entry in [1], in experiment [2], in experiment [3], in experiment [4], in [8] and in experiment [5] was “inactive” throughout. For the same compound, the Potency entry in experiment [7] was “inactive”.
With `Cc1c2oc3c(C)ccc(C(=O)N[C@@H]4C(=O)N[C@H](C(C)C)C(=O)N5CCC[C@H]5C(=O)N(C)CC(=O)N(C)[C@@H](C(C)C)C(=O)O[C@@H]4C)c3nc-2c(C(=O)N[C@@H]2C(=O)N[C@H](C(C)C)C(=O)N3CCC[C@H]3C(=O)N(C)CC(=O)N(C)[C@@H](C(C)C)C(=O)O[C@@H]2C)c(N)c1=O` (I: T[dV]P[Sar][NMeV] / II: T[dV]P[Sar][NMeV]; ester I:1-I:C, II:1-II:C; linker I:N-II:N via Actinocin(9to1)), the Potency entry in [1], in experiment [6], in experiment [9], in experiment [10] and in [14] was “inactive” throughout. The Potency in experiment [2] was 0.0069 µM (active); in [3], 0.0347 µM (active); in experiment [4] it was 0.0133 µM (active); in experiment [8], 0.0335 µM (active); in [16], 0.0131 µM (active); in experiment [19] it was 0.0023 µM (active). Moreover, the Potency was 0.0261 µM (active) in experiment [17]; 0.0261 µM (active) in experiment [11]; 0.0023 µM (active) in experiment [20]; 0.0093 µM (active) in experiment [12]; 0.0329 µM (active) in [13]; 0.0147 µM (active) in [15].

(Values after PubChem BioAssay (NCATS).)
